Among the data in PubChem BioAssay (Tox21) are Potency and outcome values, retold here.

“And” between values parts separate entries of the source, which are not always exact repeats. Identical values can stand only once. Records with an inconclusive call do not appear. Some compounds were tested as several samples or in several runs, with calls that do not always agree. The source made the active and inactive calls. Unless noted, calls come from the whole dose curve; as a rule, active = well fitted curve in the direction sought with a large enough effect in the repeat runs; inconclusive = weak or mixed curves; inactive = no such curve, though single readings can be large; an effect the other way counts as inactive or inconclusive.

A short description of assay [1]: qHTS assay for small molecule agonists of the p53 signaling pathway (AID 651631; calls by dose curve; note: nearly all actives have a fitted effect of over 15% in size; note: potency is the fitted concentration of half-maximal effect). The method in brief: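 We treat p53RE-bla HCT-116 cells with compounds for 16 h at 37 °C, add LiveBLAzer B/G FRET substrate for 2 h at room temperature, and measure fluorescence intensity.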
Assay [2] can be described thus: qHTS assay for small molecules that induce genotoxicity in human embryonic kidney cells expressing luciferase-tagged ATAD5 (AID 651632). Note: nearly all actives have a fitted effect of over 15% in size. The procedure, abridged: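 Luminescent reporter readout, HEK293T ATAD5-luc line: 16 hr drug exposure (37C, 5% CO2) followed by Amplite, 30 min RT.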
In general terms: qHTS replaces the single test concentration by a dilution series.

A short description of assay [3]: qHTS assay for small molecule agonists of the p53 signaling pathway - cell viability (AID 651633; calls by dose curve;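 note: p53RE-bla HCT reporter cells with a stable beta-lactamase p53 reporter; series mostly up to about 83 µM; nearly all actives have a fitted effect of over 30% in size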). The procedure, abridged:
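p53RE-bla cells, seeded at 4,000 per well and rested 5 h at 37 C/5% CO2, received compounds in DMSO for 16 h at 37 C. CellTiter-Glo was then added, and luminescence was read after 30 min at room temperature to gauge cytotoxicity.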

A short description of assay [4]: qHTS assay for small molecules that induce genotoxicity in human embryonic kidney cells expressing luciferase-tagged ATAD5 - cell viability (AID 651634; calls by dose curve; note: nearly all actives have a fitted effect of over 25% in size; note: potency is the fitted concentration of half-maximal effect). The method in brief: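 Viability read: CellTiter-Fluor fluorescence, 30 min at 37C. Cells: HEK293T, luciferase-tagged ATAD5. Exposure: 15.5 hr, 37C, 5% CO2, compound or DMSO vehicle.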
A short description of assay [5]: qHTS assay for small molecule disruptors of the mitochondrial membrane potential - cell viability (AID 720634; calls by dose curve;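 note: human HepG2 liver cancer cells; series mostly up to about 83 µM; nearly all actives have a fitted effect of over 20% in size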). The method in brief: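 HepG2, 1 hr compound, 37 C. ATP luminescence via CellTiter-Glo, 30 min RT, same well as m-MPI.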
The nature of assay [6]: qHTS assay for small molecule disruptors of the mitochondrial membrane potential (AID 720635). Note: potency is the fitted concentration of half-maximal effect. The method in brief: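 HepG2 cells (2,000/well) attached overnight at 37C, then took compound for 1 hr at 37C, 5% CO2. Mito-MPS dye was added for 30 min; fluorescence was read at 490/535 nm (monomers) and 540/590 nm (aggregates).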
Assay [7] in a line: qHTS assay to test for compound auto fluorescence at 590 nm (red) in HepG2 cells (AID 720674). The procedure, abridged: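 Rose Bengal sodium served as the red fluorophore standard. HepG2 monolayers (overnight attachment, MEM with 10% FBS) were exposed to test compounds for 1 hr at 37 C and read at Ex 540/Em 590 nm.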
Assay [8] can be described thus: qHTS assay to test for compound auto fluorescence at 535 nm (green) in HepG2 cells (AID 720675).
The nature of assay [9]: qHTS assay to test for compound auto fluorescence at 460 nm (blue) in HEK293 cells (AID 720678). The procedure, abridged: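 Triamterene serves as the blue fluorophore standard. Compound signal at 405/460 nm is read in HEK293 wells (2,000 cells, 10% dialyzed FBS) after overnight treatment at 37C.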
Assay [10] can be described thus: qHTS assay to test for compound auto fluorescence at 590 nm (red) in HEK293 cells (AID 720679). The method in brief:
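We plated HEK293 cells in 10% dialyzed FBS medium, let them adhere for 4-5 hr, then added 23 nL compound. Overnight at 37C and 5% CO2 preceded fluorescence measurement at 540/590nm.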

The nature of assay [11]: qHTS assay to test for compound auto fluorescence at 535 nm (green) in HEK293 cells (AID 720680).
Assay [12] in a line: qHTS assay to test for compound auto fluorescence at 460 nm (blue) in HEK293 cell free culture (AID 720681). The procedure, abridged: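 Test compounds were pinned into cell-free culture medium (DMEM with 10% FBS) and fluorescence was read directly at Ex/Em 405/460 nm. Signals were expressed as fluorescence equivalents of triamterene, with DMSO vehicle as control.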
Assay [13] in a line: qHTS assay to test for compound auto fluorescence at 535 nm (green) in HEK293 cell free culture (AID 720682). The procedure, abridged:
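Green-channel intensity (Ex/Em 485/535 nm) was recorded from compound-treated wells containing only DMEM with 10% FBS. Fluorescein provided the equivalency standard.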

Assay [14] in a line: qHTS assay to test for compound auto fluorescence at 590 nm (red) in HEK293 cell free culture (AID 720683). The procedure, abridged: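 Tox21 10K library compounds were pinned into cell-free DMEM with 10% FBS and fluorescence was read at excitation 540 nm. Activity is expressed as Rose Bengal sodium equivalency.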
Assay [15] in a line: qHTS assay to test for compound auto fluorescence at 590 nm (red) in HepG2 cell free culture (AID 720684). The method in brief: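 Red fluorescence (540 nm excitation, 590 nm emission) was measured after compound transfer into cell-free MEM supplemented with 10% FBS. Values are equivalencies against Rose Bengal sodium.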
Assay [16] in a line: qHTS assay to test for compound auto fluorescence at 460 nm (blue) in HepG2 cell free culture (AID 720685). The procedure, abridged:
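Compound (23 nL) or DMSO pinned into cell-free MEM with 10% FBS; blue fluorescence read at 405/460 nm excitation/emission, expressed as auto-fluorescence equivalency to triamterene.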

Assay [17] in a line: qHTS assay to test for compound auto fluorescence at 535 nm (green) in HepG2 cell free culture (AID 720686).
Assay [18] is described as follows: qHTS assay to test for compound auto fluorescence at 460 nm (blue) in HepG2 cells (AID 720687). The method in brief:
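Cells (2,000/well in MEM with 10% FBS) attached overnight at 37 C, then were exposed to compound or DMSO for 1 hr at 37 C, 5% CO2. Fluorescence read at Ex/Em 405/460 nm, expressed as triamterene-equivalent signal.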

For assay [19], the target named is Glucocorticoid receptor (Homo sapiens) (UniProt P04150). Description: qHTS assay to identify small molecule antagonists of the glucocorticoid receptor (GR) signaling pathway (AID 720692; active = well fitted inhibition curve with a large enough effect in the signal ratio in the repeat runs, not every such curve was filed as active; the % refers to the signal ratio; note: potency is the fitted concentration of half-maximal effect). The procedure, abridged:
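Inhibition of glucocorticoid signalling is measured in HeLa cells with a GRE-controlled beta-lactamase reporter; cells are co-treated with compound and 5 nM dexamethasone (final) for 18 h before FRET substrate readout.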

Assay [20] has the same target. Description: qHTS assay to identify small molecule agonists of the glucocorticoid receptor (GR) signaling pathway (AID 720691; active = well fitted activation curve with a large enough effect in the signal ratio in the repeat runs, not every such curve was filed as active; the % refers to the signal ratio). The method in brief:
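qHTS in GR-bla HeLa cells: 4 h settling at 37 C/5% CO2, 18 h compound incubation at 37 C, 2 h LiveBLAzer B/G FRET substrate at room temperature, fluorescence intensity measured.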

Chain of Glucocorticoid receptor (Homo sapiens) (P04150 whole entry, looked up): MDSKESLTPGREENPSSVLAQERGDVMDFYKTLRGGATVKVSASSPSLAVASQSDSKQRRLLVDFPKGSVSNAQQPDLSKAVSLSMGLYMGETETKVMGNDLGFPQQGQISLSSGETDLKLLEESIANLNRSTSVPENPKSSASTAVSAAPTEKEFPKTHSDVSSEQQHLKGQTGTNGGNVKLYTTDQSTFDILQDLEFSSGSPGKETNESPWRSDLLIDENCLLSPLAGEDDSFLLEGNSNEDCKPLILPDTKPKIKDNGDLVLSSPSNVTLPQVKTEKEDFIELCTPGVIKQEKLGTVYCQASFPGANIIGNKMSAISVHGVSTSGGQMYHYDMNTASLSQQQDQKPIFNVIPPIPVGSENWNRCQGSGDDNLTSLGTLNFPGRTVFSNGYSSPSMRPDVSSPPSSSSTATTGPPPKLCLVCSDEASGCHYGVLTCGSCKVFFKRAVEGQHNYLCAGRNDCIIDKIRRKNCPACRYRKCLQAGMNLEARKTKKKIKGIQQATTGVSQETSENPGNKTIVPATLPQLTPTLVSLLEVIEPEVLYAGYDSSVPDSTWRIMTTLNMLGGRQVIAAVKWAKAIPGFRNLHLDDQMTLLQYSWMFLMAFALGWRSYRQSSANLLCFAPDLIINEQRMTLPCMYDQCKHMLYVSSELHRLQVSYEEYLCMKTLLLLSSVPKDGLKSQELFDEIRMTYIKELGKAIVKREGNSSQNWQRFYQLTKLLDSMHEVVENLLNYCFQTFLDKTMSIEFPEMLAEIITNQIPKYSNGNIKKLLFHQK

On to `CCCCOCCOCCOC(C)=O`, for which the Potency entry in assay [1], in assay [2], in assay [3], in assay [4], in assay [5] and in assay [6] was “inactive” in each case. Further, in [19], the Potency result is “inactive”. Moreover, the result in assay [7], in assay [8], in [9], in assay [10], in assay [11] and in [12] was inactive. Besides, the result in assay [13], in assay [14], in [15], in [16], in assay [17] and in assay [18] was inactive.

Take `C#C[C@]1(O)CC[C@H]2[C@@H]3CCc4cc(O)ccc4[C@H]3CC[C@@]21C`: the Potency was 8.41 µM (active) and 7.64 µM (active) and 6.11 µM (active) in assay [1]; 15.2 µM (active) in [4]; 13.3 µM (active) and 13.6 µM (active) and 17.2 µM (active) in assay [6]; 1.54 µM (active) in assay [19]. For the same compound, the Potency result in [2], in assay [3] and in assay [5] was “inactive” in each case. The call in assay [7], in assay [9], in assay [10], in assay [11], in assay [12] and in [13] was inactive. Besides, the compound was called inactive in [14], in assay [15], in [16], in assay [17] and in assay [18].

For the compound `CCCCCCCC(=O)OCC(O)CO` (stereo unspecified), the Potency result in assay [1], in assay [2], in assay [3], in assay [4], in assay [5] and in [6] was “inactive” throughout. The Potency entry in [19] is “inactive”. In addition, the outcome in assay [7], in [8], in [9], in assay [10], in [11] and in assay [12] was inactive. The compound was called inactive in [13], in assay [14], in [15], in assay [16], in assay [17] and in assay [18].

In the case of `COc1ccccc1O`, in assay [1], the Potency entry is “inactive and 4.35 µM (active)”. Moreover, the Potency result in [2], in assay [3], in assay [4], in assay [5], in assay [6] and in [20] was “inactive” each time. Besides, in assay [19], the Potency entry is “inactive”. The compound was classed as inactive in assay [7], in assay [8], in [9], in [10], in [11] and in [12]. For the same compound, the outcome in [13], in [14], in assay [15], in [16], in assay [17] and in assay [18] was inactive.

On to `CC1=NN(c2ccccc2)C(=O)C1`, for which the Potency result in assay [1], in assay [2], in assay [3], in assay [4], in [5] and in [19] was “inactive” each time. Further, the Potency in assay [6] is 11.9 µM (active) and 61.5 µM (active). For the same compound, the result in assay [7], in assay [8], in assay [9], in [10], in [11] and in [12] was inactive. The outcome in [13], in assay [14], in assay [15], in [16], in assay [17] and in assay [18] was inactive.

On to `O=c1cc[nH]c(=O)[nH]1`, for which the Potency entry in assay [1], in assay [2], in assay [3], in [4], in [5] and in [6] was “inactive” each time. In addition, the Potency result in assay [20] and in assay [19] was “inactive” each time. The result in [7], in assay [9], in assay [10], in assay [11], in assay [12] and in assay [13] was inactive. In addition, the compound was called inactive in assay [14], in assay [15], in [16], in assay [17] and in assay [18].

For `CC(=O)OC/C=C(C)/C=C/C=C(C)/C=C/C1=C(C)CCCC1(C)C`, the Potency entry in assay [1], in assay [2], in [3], in assay [4], in assay [5] and in assay [6] was “inactive” each time. Also, the call in assay [7], in [9], in assay [10], in assay [11], in assay [12] and in assay [13] was inactive. Also, the call in [14], in assay [15], in [16], in assay [17] and in assay [18] was inactive.
